The source of these data is PubChem BioAssay AID651814 (National Center for Advancing Translational Sciences (NCATS), 2012).

The campaign covered roughly 2,100 compounds. About 590 (28%) were called active. Inconclusive results (about 42%) are left out. The call rests on the fitted dose curve; in most records, active means well fitted inhibition curve with a large enough effect; inconclusive means small, poorly fitted or top-dose-only effect; inactive means flat fitted curve, though single readings scatter. This is one part of the list.
Potency means the concentration at half of the fitted maximal effect.

Sequence of DNA dC->dU-editing enzyme APOBEC-3F (Homo sapiens) (Q8IUX4 whole entry, looked up): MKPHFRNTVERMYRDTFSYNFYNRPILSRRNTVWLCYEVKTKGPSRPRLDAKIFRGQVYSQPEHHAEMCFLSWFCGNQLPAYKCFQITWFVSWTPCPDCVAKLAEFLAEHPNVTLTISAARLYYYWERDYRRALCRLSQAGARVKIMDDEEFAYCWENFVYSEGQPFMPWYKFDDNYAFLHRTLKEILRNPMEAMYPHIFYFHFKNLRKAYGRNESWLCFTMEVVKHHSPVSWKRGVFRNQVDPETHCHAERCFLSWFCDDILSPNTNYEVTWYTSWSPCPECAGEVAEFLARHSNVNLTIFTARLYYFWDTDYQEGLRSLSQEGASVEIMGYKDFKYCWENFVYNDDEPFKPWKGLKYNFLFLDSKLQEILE

The assay concerns the target DNA dC->dU-editing enzyme APOBEC-3F (Homo sapiens) (UniProt Q8IUX4). Briefly: qHTS for inhibitors of Vif-A3F interactions: Cherry picks. Further: nearly all actives have a fitted effect of over 70% in size.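 On max response: % of control where 0% means no effect; active compounds raise eYFP fluorescence by blocking Vif-driven A3F loss.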 The conditions noted are these: HeLa A3F-eYFP + Vif (tagged APOBEC3F with the HIV-1 protein that degrades it), eYFP fluorescence, 24 h. An outline of the steps:
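HeLa cells stably expressing A3F-eYFP plus Vif, cultured overnight, then exposed to compounds at several concentrations for 24 h at 37 deg C. Reduced Vif-driven degradation read as rising eYFP fluorescence (488 nm ex/500-530 nm em) by laser-scanning cytometry; MG132 as positive control.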
Consider `O=C(Cn1ncc(Cl)c(Cl)c1=O)NCC1CCCCC1`, for which the Potency was 15.8 µM (active).
For `CC(=O)c1cccc(NC(=O)C2CCCN(S(=O)(=O)c3cccc4nonc34)C2)c1` (stereo unspecified), the max response was -0.245% (inactive).
Take `COc1ccc(N/C=C/C(=O)c2sc(-c3ccccc3)nc2C)cc1`: the max response is -17.8% (inactive).
For the compound `O=C(Nc1nc2ccccc2s1)c1ccc([N+](=O)[O-])o1`, the max response is -26.2% (inactive).
Take `Cc1ccc(NC(=O)CSc2ccccc2NC(=O)c2cccc(Cl)c2)cc1Cl`: the max response is -5.67% (inactive).
For the compound `COc1ccccc1-c1cc(NC=O)c2ncc(-c3ccc(S(C)(=O)=O)cc3)n2c1`, the Potency was 7.04 µM (active).
With `COc1ccc(Nc2nc(C)nc3sc4c(c23)CCC4)cc1O`, the max response was -29.4% (inactive).
As to `CC(C)(C)c1ccc(C(=O)C[n+]2cccc3cc(Cl)ccc32)cc1`, the Potency was 20.6 µM (active).
`C[C@@H]1O[C@@H](O[C@@H]2C(=O)c3c(O)cc(O)cc3O[C@H]2c2ccc(O)c(O)c2)[C@H](O)[C@H](O)[C@H]1O`: the max response was 2.1% (inactive).
For `COc1ccccc1-c1c(C#N)c(N)nc2c1CCc1ccccc1-2`, the max response is -14.7% (inactive).
In the case of `CCOc1ccc(NC(=O)Cn2c(=O)n(Cc3ccc(C(=O)NCc4ccc(C)cc4)cc3)c(=O)c3ccccc32)cc1`, the Potency was 11.6 µM (active).
For `CN1CCc2c(sc3c2C(=O)NC(c2ccc(-c4ccc(Cl)cc4)o2)N3)C1` (stereo unspecified), the max response is -10.4% (inactive).
For `CC(=O)Nc1ccc2c(c1)Cc1ccc(Cl)cc1-2`, the max response was -9.88% (inactive).
Regarding `S=C(NCc1ccco1)Nc1ccc(Cl)cn1`, the max response was -0.0392% (inactive).
As for `CN(C)c1ccc(Nc2nc3ccccc3n3nnnc23)cc1`, the max response was -2.05% (inactive).
Take `CC(CC(=O)Nc1ccc2c(c1)c(=O)n(C)n2-c1ccccc1)c1ccccc1` (stereo unspecified): the Potency was 4.98 µM (active).
For the compound `CCOc1cc(/C=C2\CCC/C(=C\c3cc(Cl)c(O)c(OCC)c3)C2=O)cc(Cl)c1O`, the Potency is 7.04 µM (active).
As to `O=C(NC(=S)Nc1ccc(-c2ccccc2)cc1)c1ccccc1`, the max response is 1.35% (inactive).
Take `O=C(Nc1nc(-c2ccccn2)cs1)C1CCCC1`: the max response was -4.77% (inactive).
The same measure, in the same setting: with `Cc1ccc(O)c(Nc2c3ccccc3nc3ccccc23)c1` the figure was -0.294% (inactive).
In the case of `CCS(=O)(=O)c1nn2c(N)c(/C=C3/C=CC(=O)C(OC)=C3)c(=O)nc2s1`, the max response was 11% (inactive).
In the case of `CC[n+]1c(/C=C/Nc2ccccc2)oc2ccccc21`, the Potency was 7.31 µM (active).
For `CCn1c(CNC(=O)C23CC4CC(CC(C4)C2)C3)nnc1SCC(=O)Nc1ccc(OC)cc1`, the max response was 6.03% (inactive).
Take `CCCC(=O)NC1=C(Cl)C(=O)c2ccccc2C1=O`: the max response was 5.27% (inactive).
`CCNc1cc(N2CCN(C3CCCCC3)CC2)c2noc3c2c1C(=O)c1ccccc1-3`: the Potency is 18.4 µM (active).
With `CCN(CC)c1nc(C=Cc2ccc(N(C)C)cc2)c2nccnc2n1`, the Potency was 1.84 µM (active).
For the compound `CCCOc1ccccc1C1CC(=O)Nc2cc3c(cc21)OCO3` (stereo unspecified), the max response was -14.8% (inactive).
`Cn1ccnc1Sc1nc2ccccc2nc1NS(=O)(=O)c1ccccc1`: the max response is -9.48% (inactive).
Take `COc1cc(-c2noc(C)c2/C=C/c2ccc(OC(C)=O)cc2)cc(OC)c1OC`: the Potency is 0.627 µM (active).
Consider `CCN(CC)c1ccc2cc(-c3nc(-c4cccs4)no3)c(=O)oc2c1`, for which the Potency was 2.06 µM (active).
`Cn1nnc2c[n+](CC(=O)c3ccc(Cl)cc3)cc(Br)c21`: the Potency was 17.7 µM (active).
With `COc1ccc(NC(=O)c2oc3ccc(S(=O)(=O)N4CCOCC4)cc3c2C)cc1`, the max response is -0.455% (inactive).
With `CCc1ccc(NC(=O)/C(C#N)=C/c2cc3ccc(C)cc3nc2N2CCOCC2)cc1`, the Potency was 14.6 µM (active).
For the compound `CN1C2=CC=CC=CC2=[N+](C)C12C([N+](=O)[O-])=CC(=[N+]([O-])[O-])C=C2[N+](=O)[O-]` (stereo unspecified), the max response was -0.344% (inactive).
With `O=C(CN1c2cccc3cccc(c23)S1(=O)=O)Nc1ccc(S(=O)(=O)N2CCOCC2)cc1`, the max response was -0.998% (inactive).
As to `CCCCN(C(=O)c1ccc([N+](=O)[O-])s1)c1c(N)n(CCCC)c(=O)[nH]c1=O`, the max response was 3.55% (inactive).
With `Cc1ccc(-c2cc(NC=O)c3ncc(-c4cnn(C)c4)n3c2)cc1`, the Potency was 7.9 µM (active).
As to `C[C@]12CCC[C@H](O1)c1c(cc3c(c1O)C(=O)c1c(O)cc(O)cc1C3=O)O2`, the Potency is 14.6 µM (active).
For `CCCn1c(C2CCCN2c2nc(-c3cccc(Br)c3)cs2)nc2ccccc21` (stereo unspecified), the max response was 2.76% (inactive).
Same read-out and setting: with `NC(=O)c1cccc(-c2ccnc3c2CC(C(=O)NCc2ccco2)O3)c1` (stereo unspecified) the figure was -22.9% (inactive).
For `Cc1ccc(NC(=O)c2ccc(NCCCN3CCC(C)CC3)c([N+](=O)[O-])c2)cc1F`, the max response is -24% (inactive).
Same read-out and setting: with `O=C1/C(=C/c2ccc([N+](=O)[O-])cc2)Oc2cc(O)ccc21` the figure was -5.76% (inactive); with `Cc1ccc2nc(-c3ccccn3)c(NC3CCCC3)n2c1`, -1.86% (inactive).
Consider `CCCN1CCc2c(sc(NC(=O)c3ccc(S(=O)(=O)N(C)c4ccccc4)cc3)c2C(N)=O)C1`, for which the Potency is 20.6 µM (active).
In the case of `CN1CCN(c2nc3ccccc3nc2NS(=O)(=O)c2ccc(Br)cc2)CC1`, the max response is -2.09% (inactive).
On to `CCOc1ccccc1C1CC(c2cccs2)=NN1S(C)(=O)=O` (stereo unspecified), for which the max response was -22.3% (inactive).
For the compound `COc1ccc(NS(=O)(=O)c2cc([N+](=O)[O-])ccc2N/N=C/c2c(C)[nH]c3ccccc23)cc1`, the Potency is 16.4 µM (active).
For `CC(=O)Nc1cccc(-c2ccnc3c2CC(C)(C(=O)Nc2cccc(C(C)=O)c2)O3)c1` (stereo unspecified), the max response is -22.1% (inactive).
Regarding `Cc1ccc(NC(=O)/C(C#N)=C\c2ccc(-c3ccc(Cl)cc3)o2)c(C)c1`, the Potency is 7.31 µM (active).
For the compound `COCCN1C(=O)/C(=C/c2ccc(N3CCCC3)cc2)SC1=S`, the Potency is 4.61 µM (active).
For `O=C(CN1C(=O)CSc2ncccc21)Nc1cccc(Cl)c1`, the max response is -15.2% (inactive).
Turning to `CC(C)(C)NCC(=Cc1ccccc1)C(=O)c1ccccc1`, the max response was 10% (inactive).
For the compound `Cc1ccc2c(Cl)c(C)c(N3CCCC3)nc2n1`, the max response was 1.73% (inactive).
On to `COc1ccccc1OCC(=O)NNC(=O)Nc1ccc(Cl)cc1`, for which the Potency is 14 µM (active).
`COc1ccc(OC)c(NC(=O)Cn2c(=O)n(-c3ccc(Cl)cc3)c(=O)c3c(C)c(C)sc32)c1`: the Potency was 20.6 µM (active).
With `O=C1/C(=C\c2ccc(O)cc2)SC(=S)N1Cc1ccccc1`, the max response is -2.14% (inactive).
For `CCn1c(O)c(/C=N/N=C/c2ccc(OC)cc2)c2cc(C3=NNC(=O)CC3)ccc21`, the Potency was 6.51 µM (active).
As for `COc1cc(/C=C(\C#N)c2nc3ccccc3s2)ccc1OCC(=O)Nc1ccccc1`, the Potency is 14 µM (active).
For `CSc1nc(Sc2ccccc2Cl)c2ccccc2n1`, the max response was -25.9% (inactive).
Consider `CC(=O)N/N=C/c1cc(C(C)(C)C)cc(/C=N/NC(C)=O)c1O`, for which the Potency was 23.1 µM (active).
In the case of `CC(C)CN(CC(C)C)c1ccc(/C=C/c2ccnc3ccccc23)cc1`, the Potency was 20.6 µM (active).
